Screens deposited in PubChem by National Center for Advancing Translational Sciences (NCATS).
MCF10A rereplic: induces DNA re-replication in MCF 10a normal breast cells. MCF 10A DNA re-replication, Hoechst nuclear intensity, 48 h. hit rate 2.9% among 350,000. AID 624296. Potency, µM (doses to about 46.1 µM), actives largely listed as activators; note: nearly all actives have a fitted effect of over 50% in size
ELG1 repair inh: ELG1-dependent DNA repair inhibition | HEK293T ELG1-luciferase reporter, luminescence, 16 h; DNA damage induced by 5-fluorouridine | Potency, µM (doses to about 46.1 µM), usual class: inhibitors | hit rate 2.3% among 330,000; note: nearly all actives have a fitted effect of over 55% in size
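Reporter activity after DNA damage by 5-fluorouridine is monitored. Compound-treated cells incubate 16 hr at 37 °C, then ONE-Glo is added for 30 min before luminescence reading.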
KB-3-1 cytotox: kills parental KB-3-1 adenocarcinoma cells; KB-3-1 viability, CellTiter-Glo ATP luminescence, 72 h; AID 1347075; hit rate 1.4% among 400,000; Potency, µM (series often up to 46.1 µM), usual class: cytotoxic; note: nearly all actives have a fitted effect of over 60% in size
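Using CellTiter-Glo luminescence, growth of non-resistant KB-3-1 adenocarcinoma cells is assessed 72 h after pin-tool compound addition at 37 °C. Normalized responses across the concentration series yield fitted curves.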
KB-V1 cytotox: KB-V1 MDR subline cytotoxicity. KB-V1 MDR cells viability, CellTiter-Glo, 72 h. Potency, µM (doses to about 46.1 µM), actives largely listed as cytotoxic. hit rate 3.4% among 400,000; note: nearly all actives have a fitted effect of over 60% in size
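Cytotoxicity via CellTiter-Glo luminescence after 72 h compound exposure at 37 degrees C. Cells: drug-selected KB-V1 line, DMEM phenol-red free plus 10% FBS. Compounds tested at multiple concentrations; normalized data fitted to concentration-effect curves.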
SW480 rereplic: inducers of DNA re-replication in SW480 colon cancer cells. hit rate 1.8% among 340,000. SW480 DNA re-replication, Hoechst DNA content imaging, 48 h. Potency, µM (doses to about 46.1 µM), actives largely listed as activators; note: nearly all actives have a fitted effect of over 55% in size
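Hoechst fluorescence of nuclei (405 nm excitation, 500-530 nm emission) measured by plate-scanning imager after 48 hr compound exposure at 37 C; re-replication scored as increased number of nuclei with elevated intensity.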
Each line names hits and unclear results; the compound was inactive in the other large screens. Most compounds without a hit are left out; they make up all but 8.2% or so of the library. Calls come from the whole dose curve; as a rule, active = well fitted curve in the direction sought with a large enough effect; inconclusive = small, poorly fitted or top-dose-only effect, or another doubt; inactive = no such curve, though single readings can be large; an effect the other way counts as inactive or inconclusive.

CC(Oc1ccc(Br)cc1)C(=O)Nc1ccc(S(=O)(=O)NC2=NCCCCC2)cc1 (centres undefined)	KB-V1 cytotox 23.1µM (no result: ELG1 repair inh)
CC(OC(=O)c1cc(-c2cccnc2)nc2ccccc12)C(=O)Nc1ccc2ccccc2c1 (centres undefined)	MCF10A rereplic 16µM, ELG1 repair inh 18µM
Cc1ccc(C)c2sc(N3CCN(C(=O)c4ccc([N+](=O)[O-])o4)CC3)nc12	MCF10A rereplic 9.2µM, KB-3-1 cytotox inconclusive, KB-V1 cytotox inconclusive, SW480 rereplic inconclusive
Cc1nc2ccc(NS(=O)(=O)c3ccc(Br)cc3)cc2s1	KB-3-1 cytotox 23µM
CCOC(=O)N1CCN(C(=O)C2CCCN(Cc3nc(-c4ccc(Cl)cc4)oc3C)C2)CC1 (centres undefined)	ELG1 repair inh 4.61µM
NC(C(=O)O)[C@@H]1CC(Cl)=NO1 (some centres undefined)	none (no result: ELG1 repair inh, KB-3-1 cytotox, KB-V1 cytotox)
COc1cc(/C=C/C(=O)Nc2nnc(C(C)(C)C)s2)cc(OC)c1OC	ELG1 repair inh inconclusive, KB-V1 cytotox inconclusive
CC1=C(C(=O)N2CCCCCC2)CC(CC(=O)NCCN2CCOCC2)C(=O)N1CCC1=CCCCC1 (centres undefined)	none (no result: MCF10A rereplic, ELG1 repair inh, KB-3-1 cytotox, SW480 rereplic)
O=C(NC(=S)Nc1cc([N+](=O)[O-])ccc1O)C1CC1	none
Cc1cc2nn(-c3ccc(F)cc3)nc2cc1N	MCF10A rereplic 21µM, ELG1 repair inh inconclusive, SW480 rereplic 21µM
C/C(=N\Nc1ccccn1)c1ccc(S(=O)(=O)NCc2ccco2)cc1	KB-V1 cytotox inconclusive
Cc1ccc(CSC(Nc2ccc(F)cc2)=C(C#N)C#N)cc1	MCF10A rereplic 13µM, ELG1 repair inh inconclusive, KB-3-1 cytotox inconclusive, KB-V1 cytotox 13µM, SW480 rereplic inconclusive
CCOc1ccc(N(CC(=O)Nc2cc(Cl)ccc2C)S(C)(=O)=O)cc1	MCF10A rereplic inconclusive, SW480 rereplic 18µM
CCC(C)(C)NC(=O)C(c1ccco1)N(C(=O)c1csnn1)c1cccc(F)c1 (centres undefined)	KB-V1 cytotox 16.4µM
O=C(CNC(=O)c1ccccc1F)NCc1ccccn1	ELG1 repair inh inconclusive
Cc1nc2c(o1)C(=O)c1ccccc1C2=Nc1ccccc1	MCF10A rereplic 6.5µM, KB-3-1 cytotox 4.6µM, KB-V1 cytotox 3.3µM, SW480 rereplic 4.1µM (no result: ELG1 repair inh)
COc1cccc(C2=CC(c3cc(Br)ccc3F)n3nnnc3N2)c1 (centres undefined)	KB-3-1 cytotox 13µM (no result: MCF10A rereplic, ELG1 repair inh, SW480 rereplic)
CCOc1cc2c(cc1O)C(=NOC)CC1C2CCC2(C)C(O)CCC12 (centres undefined)	MCF10A rereplic 2.06µM, KB-3-1 cytotox 0.651µM, KB-V1 cytotox 0.517µM, SW480 rereplic 5.8µM (no result: ELG1 repair inh)
CCOCCc1nnc(N)s1	MCF10A rereplic 8.2µM, SW480 rereplic 15µM
CCOc1ccc(S(=O)(=O)Nc2ccc(C(=O)NCc3ccncc3)cc2)cc1	none
O=C(NC12CC3CC(CC(C3)C1)C2)c1ccc([N+](=O)[O-])o1	MCF10A rereplic 8.2µM, KB-3-1 cytotox 5.2µM, SW480 rereplic inconclusive
O=S(=O)(CCS(=O)(=O)c1ccccc1)c1ccccc1	MCF10A rereplic inconclusive, SW480 rereplic 16µM (no result: ELG1 repair inh)
CCc1cc2c(NCc3ccco3)ncnc2s1	KB-3-1 cytotox 11.6µM, KB-V1 cytotox 20.6µM
CCn1c(SCC(=O)N/N=C/c2ccc(C)s2)nc2ccccc21	MCF10A rereplic 13µM, ELG1 repair inh inconclusive, KB-3-1 cytotox 13µM, KB-V1 cytotox inconclusive, SW480 rereplic inconclusive
CSc1ccccc1OCc1cc(C(=O)N2CCN(C3CCCC3)C(=O)C2)no1	ELG1 repair inh inconclusive, KB-V1 cytotox 15µM
Cc1ccc(S(=O)(=O)N2CCC(C(=O)Nc3ccccc3N3CCCC3)CC2)cc1	ELG1 repair inh inconclusive, KB-V1 cytotox 5.8µM
CC1(C)Cc2nc3sc4c(=O)n(Cc5ccccc5)cnc4c3cc2CS1	MCF10A rereplic inconclusive, ELG1 repair inh inconclusive, KB-V1 cytotox 8.2µM
O=C(COc1cc(F)ccc1[N+](=O)[O-])Nc1ccc2c(c1)OCO2	ELG1 repair inh inconclusive
COc1ccc(C(=O)Nc2nc3ccccc3n2CCOc2ccc(Cl)cc2)cc1	none (no result: MCF10A rereplic, ELG1 repair inh, SW480 rereplic)
CN=c1sc2ccccc2n1CC(O)COc1ccccc1 (centres undefined)	KB-V1 cytotox 15µM
CCCN1CCN(C(=O)C2CCN(S(=O)(=O)c3c(C)noc3/C=C/c3ccc(C)cc3)CC2)CC1	MCF10A rereplic inconclusive, KB-3-1 cytotox 26µM, KB-V1 cytotox inconclusive, SW480 rereplic 16µM
CC[C@]12C(=O)N(C)C[C@H]([C@@H]3C(=O)N(Cc4ccccc4)C(=O)[C@@H]31)N2C(=O)c1ccc(C(F)(F)F)cc1	none (no result: ELG1 repair inh)
CCN(CC(=O)Nc1cccc(OC)c1)c1ncnc2sc(C)c(C)c12	ELG1 repair inh inconclusive, KB-3-1 cytotox inconclusive, KB-V1 cytotox 2.3µM
CCOC(=O)N1CCN(c2ccc(C(=O)c3cccc(F)c3)cc2)CC1	ELG1 repair inh inconclusive, KB-V1 cytotox inconclusive
Cc1nc2ccccc2nc1C	none (no result: MCF10A rereplic, ELG1 repair inh, SW480 rereplic)
Cn1c(=O)n(C)c2cc(N3CCCCC3)c(NC(=O)c3c(F)cccc3F)cc21	none (no result: MCF10A rereplic, ELG1 repair inh, SW480 rereplic)
Cc1nc(Nc2ccc(O)cc2)c2c3c(sc2n1)CCCC3	MCF10A rereplic inconclusive, ELG1 repair inh inconclusive
CCNC(=O)N(C)C[C@H]1N[C@@](Cc2ccccc2)(C(=O)OC)[C@H]2C(=O)N(C)C(=O)[C@@H]12	MCF10A rereplic inconclusive, ELG1 repair inh inconclusive, KB-3-1 cytotox inconclusive, KB-V1 cytotox inconclusive
CCOC(=O)C1=C(C)NC(C)=C(C(=O)OCC)C1C(=O)OCC(=O)NC	none
CN1CCn2cnc(C(=O)Nc3ccc(Cl)cc3)c2C1=O	none (no result: MCF10A rereplic, ELG1 repair inh, SW480 rereplic)
CC(C)C[C@@H](COCc1cccc(C(F)(F)F)c1)N1CCN(C(=O)c2ccc(C(F)(F)F)cc2)CCC1=O	KB-3-1 cytotox inconclusive, KB-V1 cytotox 18µM (no result: MCF10A rereplic, ELG1 repair inh, SW480 rereplic)
CC1=CC(=O)c2ccccc2C1=O	none
COc1cc(-c2c(C#N)c(N)nc(SCc3ccncc3)c2C#N)cc(OC)c1OC	ELG1 repair inh 11µM
CCO[C@H]1OC(C(=O)NCc2nc3ccccc3[nH]2)=C[C@@H](C2CC2)[C@@H]1CCCO	MCF10A rereplic 3.7µM, SW480 rereplic 3.3µM
N=c1c2c(-c3ccccc3)c(-c3ccccc3)n(Cc3ccco3)c2ncn1CCO	MCF10A rereplic 10µM
CCOC(=O)CNC(=O)Nc1cc(C(=O)NCc2ccc(C(C)C)cc2)ccc1N1CCCC1	none (no result: MCF10A rereplic, ELG1 repair inh, SW480 rereplic)
CCOC(=O)Cn1nnnc1CN(Cc1ccc(OC)cc1)Cc1cc2cc(C)ccc2[nH]c1=O	MCF10A rereplic 23µM, ELG1 repair inh 18µM
Cc1ccc(-c2noc(CCC(=O)NCCCN3CCN(c4cccc(Cl)c4)CC3)n2)cc1	MCF10A rereplic inconclusive, ELG1 repair inh inconclusive, KB-3-1 cytotox 18µM, KB-V1 cytotox 16µM, SW480 rereplic inconclusive
CC(=O)N1N=C(c2cccc(NS(=O)(=O)c3ccc(C)cc3)c2)CC1c1ccco1 (centres undefined)	MCF10A rereplic inconclusive, ELG1 repair inh inconclusive, KB-3-1 cytotox inconclusive, SW480 rereplic 16µM
